An excerpt weighted towards active compounds, which were near 19% of everything screened.
Pf growth 48h – inhibits P. falciparum growth in the first generation, 48 h | P. falciparum luciferase growth in erythrocytes, 48 h | Potency, µM (series often up to 28.7 µM), without a hit: at the top dose activity change, negative = inhibition, most hits filed as inhibitors | 310,000 tested, 5.9% active; note: potency is the fitted concentration of half-maximal effect; % is set by controls: 0 for no effect and ±100 for the full control effect
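Parasite viability was followed by luminescence of a genomically integrated firefly luciferase. Cultures held 0.1% parasitemia at 2% hematocrit (final), incubated under 5% CO2 at 37 C.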
AMA1-RON2 inh – AMA1-RON2 (P. falciparum) interaction inhibition | AlphaScreen AMA1-biotinylated RON2 peptide binding | Potency, µM (top dose mostly 58.2 µM), for the others: at the highest dose activity change, negative = inhibition, usual class: inhibitors | 360,000 tested, 0.2% active | AID 720542;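 note: potency is the fitted concentration of half-maximal effect; 0% = vehicle wells and -100% = peptide control; nearly all actives have a fitted effect of over 45% in size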
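AMA1 (3D7) with his tag at 25 nM final met compounds first, then biotinylated RON2 peptide at 25 nM; detection used donor plus acceptor beads, 10 µg/mL apiece, read by AlphaScreen after 30 min at room temperature.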
CHX counter – affects cycloheximide protein synthesis inhibition readout, counter-screen; max response, %; cell reporter, cycloheximide protein synthesis inhibition counterscreen; 300,000 tested, 12% active; AID 2314; in the data active = max response mostly above about 13%, no sharp cut-off; inactive = mostly below about 14%; note: read at 38.3 µM for the half of the compounds with a filed dose; 0% is about no effect
SARS PLP yeast – SARS-CoV PLP inhibition in yeast | S. cerevisiae expressing SARS-CoV PLpro, growth rescue | Potency, µM (doses to about 32.9 µM), without a hit: at the top dose activity, positive = growth rescue, actives largely listed as activators | 330,000 tested, 0.19% active | AID 485353; calls by dose curve; note: potency is the fitted concentration of half-maximal effect; 0% is about no effect; nearly all actives have a fitted effect of over 55% in size
Shiga toxin inh – inhibitors of Shiga toxin in Vero cells. AID 2315. inhibition, % at 38.7 µM. Vero cells, Shiga toxin protein synthesis inhibition reporter. 290,000 tested, 9.2% active; in the data active = inhibition mostly above about 28%, no sharp cut-off; inactive = mostly below about 43%; note: 0% is about no effect
Pf growth 96h – P. falciparum growth inhibition at 96 hour, primary screen for plastid delayed-death inhibitors; P. falciparum luciferase reporter growth, 96 h; Potency, µM (top dose mostly 28.7 µM), for inactives: at the top dose activity change, negative = inhibition, most hits filed as inhibitors; 320,000 tested, 6.9% active; AID 504834; note: potency is the fitted concentration of half-maximal effect; % is set by controls: 0 for no effect and ±100 for the full control effect
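Two parasite generations (96 h, 37 C, 5% CO2) of compound exposure in infected erythrocytes (0.05% parasitemia, 2% hematocrit). Luciferase-reporter P. falciparum; decreased luminescence indicates inhibited growth, aimed at apicoplast-acting delayed death.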
* hit, by the source's call; ? = inconclusive; . = no result given; + = active, no number; [ ] = another dose, or the depositor's remark. Unless noted, calls come from the whole dose curve; as a rule, active = well fitted curve in the direction sought with a large enough effect; inconclusive = small, poorly fitted or top-dose-only effect, or another doubt; inactive = no such curve, though single readings can be large; an effect the other way counts as inactive or inconclusive.

SMILES	Pf growth 48h	AMA1-RON2 inh	CHX counter	SARS PLP yeast	Shiga toxin inh	Pf growth 96h
Cc1ccccc1C(=O)N/N=C/c1ccsc1C	232%	27%	81*	-17%	125*	82%
CCN(C(=O)COC(=O)c1cc([N+](=O)[O-])ccc1N1CCOCC1)c1ccccc1	?	-6%	.	1%	.	?
C/C(=N\NC(=O)c1ccc2ccccc2c1)c1cccs1	153%	75%	45*	-2%	94*	-14%
COc1ccc(S(=O)(=O)N2CCN(C(=O)Cc3ccsc3)CC2)cc1	-7%	15%	.	-2%	.	-1%
CSc1ccc(C(=O)C2CCCN(Cc3cccnc3)C2)cc1 (stereo not drawn)	?	4%	-1	0%	-6	?
Cc1ccc2oc(C(=O)N3CCN(Cc4ncccc4C)CC3)c(C)c2c1	-12%	18%	-1	2%	14	?
COCOCCn1cc(CN2CCS(=O)(=O)N(Cc3ccc(-c4ccc(F)nc4)cc3)C(CC(C)C)C2=O)nn1 (stereo not drawn)	.	-9%	.	.	.	.
Cc1ccc(NC(=O)CNc2ccc(OC(C)C)cc2)cc1	.	-2%	16*	12%	10	44%
Cc1ccc(N=c2c([N+](=O)[O-])nn(-c3ccc4c(c3)OCCO4)n2O)cc1F	159%	10%	33*	0%	141*	?
S=c1[nH]c2ccccc2n2cccc12	?	24%	1	8%	-13	?
CCC[C@H]1C[C@H](C(=O)N[C@@H]([C@H]2O[C@@H](SC)[C@@H](O)[C@@H](O)[C@@H]2O)[C@H](C)Cl)N(C)C1	0.19µM*	.	.	.	.	0.034µM*
Cc1ccc(C(=O)CSc2ccc(-c3ccccc3)nn2)cc1	18%	18%	10	-12%	9	10%
N#Cc1c(-c2ccc(Cl)cc2)ccn2nc(C3CCCCC3)nc12	38%	32%	42*	-2%	39	.
Cn1cc([N+](=O)[O-])c(C(=O)Nc2ccc(-c3nc4ccccc4[nH]3)cc2)n1	103%	-21%	32*	8%	-3	30%
Cc1ccc(NC(=O)CN2c3cccc4cccc(c34)S2(=O)=O)cc1S(=O)(=O)N1CCOCC1	?	-4%	1	4%	-7	9.3µM*
O=C(COc1ccccc1)Nc1cccc(-c2cn3cccnc3n2)c1	9.3µM*	-11%	12	-1%	21	6.6µM*
CNC(=S)Nc1ccc(OCc2ccccc2)cc1	41%	-36%	44*	-1%	48*	?
CC(C)(C)NC(=O)CN(C(=O)CNS(=O)(=O)c1ccc(Cl)cc1)c1ccc2c(c1)OCCO2	-10%	-1%	9	3%	27	25%
C=CCn1c(O)c(C(C)=NCCN2CCCCC2)c(=O)[nH]c1=O	.	34%	-3	3%	-16	8%
Cc1ccc(S(=O)(=O)N(C)c2ccc(C(=O)N3CCOCC3)cc2)cc1	18%	4%	-4	1%	-4	0%
COc1ccc(Nc2nc3c(C)cccc3cc2C#N)c(OC)c1	29%	0%	1	-9%	-9	?
CC(=O)c1ccc(NC(=O)c2cc(Cl)sc2Cl)cc1	238%	-8%[2.32 µM]	40*	-32%	32*	438%
Cc1cc(/C=C2/NC(=O)NC2=O)c(C)n1C	13%	-5%	4	-1%	15	4.7µM*
O=S(=O)(Cc1ccccc1)Nc1ccc(S(=O)(=O)N2CCCC2)cc1	2.3µM*	-10%	-2	0%	6	5%
CC[C@@]12C(=O)N(c3cccc(Br)c3)C(=O)N1[C@H](c1ccc(Br)cc1)[C@@H]1C(=O)N(C(C)(C)C)C(=O)[C@@H]12	10µM*	-13%	.	-11%	.	4.7µM*
SMILES	Pf growth 48h	AMA1-RON2 inh	CHX counter	SARS PLP yeast	Shiga toxin inh	Pf growth 96h
COc1ccccc1N(CC(=O)N(C)Cc1ccccc1)S(=O)(=O)c1cccs1	?	11%	.	-11%	.	?
N#C/C(=C\c1cccs1)C(=O)NCC1CCCO1 (stereo not drawn)	58%	4%	25*	1%	80*	6%
O=C(Nc1nnc(SCC(=O)N2CCCc3ccccc32)s1)c1ccccc1	45%	3%[2.32 µM]	34*	-6%	41*	15%
O=C(O)/C=C\C(=O)Nc1cccc(C(=O)Nc2cccc(O)c2)c1	78%	-17%	28*	0%	77*	38%
C=CCOc1cccc(C(=O)N2CCCC(CCC(=O)NCc3ccccc3F)C2)c1 (stereo not drawn)	-11%	6%	29*	0%	73	21%
CCOc1cc(/C=N\Nc2nc(-c3ccc(C)cc3)c(NC(C)=O)s2)ccc1O	8.3µM*	32%	2	3%	24	?
Cc1cc(NC(=O)CS(=O)(=O)c2ccc(Cl)cc2)no1	7%	6%	8	-1%	-3	28%
N#Cc1ccc(NC(=O)COC(=O)C2CCC2)cc1	.	8%	.	.	.	.
CC(C)CCn1c(=O)c(C(=O)N/N=C/c2cccc(F)c2)c(O)c2ccccc21	5%	31%	1	5%	-13	-18%
CC(=O)c1sc(NC(=O)CCS(=O)(=O)c2ccccc2)nc1C	2%	17%	57*	-7%	58*	-1%
CCCCNC(=O)O/N=C(\N)CS(=O)(=O)C(C)(C)C	51%	-15%	-3	1%	8	39%
c1cc(N2CCCC2)ccc1C(c1nnnn1C1CCCCC1)N1CCOCC1 (stereo not drawn)	0%	-3%	-8	0%	-20	-2%
COc1ccc(CN2CCN(C(=O)CC(C)C)CC2)c2ccccc12	-25%	-12%	2	-4%	-19	.
N/C(=N\OC(=O)c1ccc(Cl)cc1)c1cccnc1	56%	-3%	42*	-13%	175*	.
O=C(NC(NC(=S)Nc1ccc(Cl)cc1Cl)C(Cl)(Cl)Cl)c1cccc([N+](=O)[O-])c1 (stereo not drawn)	1.7µM*	9%	-1	-13%	9	?
CCOC(=O)c1sc(NC(=O)C(C)(C)C)cc1C	36%	-3%	28*	-19%	+	20%
COc1ccc(OC)c(CNn2c(-c3ccccc3F)nc3ccccc3c2=O)c1	?	-20%	2	-8%	21	-9%
O=C(CSc1ccc(-c2ccccn2)nn1)Nc1ccc(F)cc1F	17%	?	-2	1%	-7	?
CN(C)CCCN(C(=O)c1ccc(Br)s1)c1nc2cc3c(cc2s1)OCO3	-10%	-19%	-14	-5%	-34	?
